# According to the supplement of paper PMC6897291:
# Tests used:
# U-2932 [1] = test: growth inhibition by drug alone (1 - RLU/untreated control) (fraction); higher = stronger inhibition; conditions: 177Lu-lilotomab satetraxetan 0 ug/ml
# Summary of the method: (§1)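 With or without 18 h pretreatment by a radiolabelled anti-CD37 antibody conjugate (~600 MBq/mg; 0.5 µg/ml RIVA, 1 µg/ml U-2932), RIVA and U-2932 cells were washed and plated at 3,000 cells/well. Pre-printed compound doses were 10/100 nM for RIVA and 10/1,000 nM for U-2932. Growth inhibition uses RealTime-Glo RLU relative to the untreated no-drug wells. The calculation is 1 − RLU/mean of 48 such wells per plate, with reads daily from day 3 after 1 h at 37°C.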
# RIVA [2] = test: as above; conditions: 177Lu-lilotomab satetraxetan 0 ug/ml
# Summary of the method: as §1
# U-2932 [3] = test: growth inhibition by drug plus 177Lu-lilotomab satetraxetan (1 - RLU/untreated control) (fraction); higher = stronger inhibition; conditions: 177Lu-lilotomab satetraxetan 1 ug/ml
# Summary of the method: as §1
# RIVA [4] = test: as above; conditions: 177Lu-lilotomab satetraxetan 0.5 ug/ml
# Summary of the method: as §1
Structure (SMILES),"growth inhibition by drug alone (U-2932 [1]; 10 nM, time (day): 3)","growth inhibition by drug alone (U-2932 [1]; 10 nM, time (day): 4)","growth inhibition by drug alone (U-2932 [1]; 10 nM, time (day): 5)","growth inhibition by drug alone (U-2932 [1]; 10 nM, time (day): 6)","growth inhibition by drug alone (U-2932 [1]; 1000 nM, time (day): 3)","growth inhibition by drug alone (U-2932 [1]; 1000 nM, time (day): 4)","growth inhibition by drug alone (U-2932 [1]; 1000 nM, time (day): 5)","growth inhibition by drug alone (U-2932 [1]; 1000 nM, time (day): 6)","growth inhibition by drug alone (RIVA [2]; 10 nM, time (day): 3)","growth inhibition by drug alone (RIVA [2]; 10 nM, time (day): 4)","growth inhibition by drug alone (RIVA [2]; 10 nM, time (day): 5)","growth inhibition by drug alone (RIVA [2]; 10 nM, time (day): 6)","growth inhibition by drug alone (RIVA [2]; 100 nM, time (day): 3)","growth inhibition by drug alone (RIVA [2]; 100 nM, time (day): 4)","growth inhibition by drug alone (RIVA [2]; 100 nM, time (day): 5)","growth inhibition by drug alone (RIVA [2]; 100 nM, time (day): 6)","growth inhibition by drug plus 177Lu-lilotomab satetraxetan (U-2932 [3]; 10 nM, time (day): 3)","growth inhibition by drug plus 177Lu-lilotomab satetraxetan (U-2932 [3]; 10 nM, time (day): 4)","growth inhibition by drug plus 177Lu-lilotomab satetraxetan (U-2932 [3]; 10 nM, time (day): 5)","growth inhibition by drug plus 177Lu-lilotomab satetraxetan (U-2932 [3]; 10 nM, time (day): 6)","growth inhibition by drug plus 177Lu-lilotomab satetraxetan (U-2932 [3]; 1000 nM, time (day): 3)","growth inhibition by drug plus 177Lu-lilotomab satetraxetan (U-2932 [3]; 1000 nM, time (day): 4)","growth inhibition by drug plus 177Lu-lilotomab satetraxetan (U-2932 [3]; 1000 nM, time (day): 5)","growth inhibition by drug plus 177Lu-lilotomab satetraxetan (U-2932 [3]; 1000 nM, time (day): 6)","growth inhibition by drug plus 177Lu-lilotomab satetraxetan (RIVA [4]; 10 nM, time (day): 3)","growth inhibition by drug plus 177Lu-lilotomab satetraxetan (RIVA [4]; 10 nM, time (day): 4)","growth inhibition by drug plus 177Lu-lilotomab satetraxetan (RIVA [4]; 10 nM, time (day): 5)","growth inhibition by drug plus 177Lu-lilotomab satetraxetan (RIVA [4]; 10 nM, time (day): 6)","growth inhibition by drug plus 177Lu-lilotomab satetraxetan (RIVA [4]; 100 nM, time (day): 3)","growth inhibition by drug plus 177Lu-lilotomab satetraxetan (RIVA [4]; 100 nM, time (day): 4)","growth inhibition by drug plus 177Lu-lilotomab satetraxetan (RIVA [4]; 100 nM, time (day): 5)","growth inhibition by drug plus 177Lu-lilotomab satetraxetan (RIVA [4]; 100 nM, time (day): 6)"
Cc1ccc(-n2nc(C(C)(C)C)cc2NC(=O)Nc2ccc(OCCN3CCOCC3)c3ccccc23)cc1 [BIRB 796 (Doramapimod)],0.238,0.206,0.0293,0.0019,0.274,0.272,0.208,0.2,0.117,0.131,0.0641,-0.0577,-0.00598,0.0829,0.0349,-0.0954,0.173,0.182,0.252,0.301,0.273,0.29,0.32,0.408,0.669,0.691,0.702,0.711,0.407,0.527,0.521,0.528
O=C(Nc1cccnc1)N1CCC(Cc2cccc(Oc3ccc(C(F)(F)F)cn3)c2)CC1,0.144,0.101,-0.0107,-0.0195,0.779,0.796,0.833,0.872,0.473,0.369,0.37,0.34,-0.00381,0.0224,0.0325,-0.0255,0.152,0.18,0.262,0.319,0.299,0.291,0.395,0.544,0.71,0.692,0.714,0.718,0.554,0.566,0.583,0.595
CCCS(=O)(=O)Nc1ccc(F)c(C(=O)c2c[nH]c3ncc(-c4ccc(Cl)cc4)cc23)c1F [Vemurafenib (PLX4032)],0.026,-4.15e-06,-0.0629,-0.147,-0.152,-0.0928,-0.16,-0.291,-0.0219,-0.0744,-0.165,-0.55,-0.231,-0.206,-0.219,-0.345,-0.0121,0.00305,0.0511,0.0873,-0.143,-0.047,-0.0561,0.06,0.42,0.546,0.561,0.576,0.432,0.531,0.539,0.524
CNC(=O)c1ccc(N2C(=S)N(c3ccc(C#N)c(C(F)(F)F)c3)C(=O)C2(C)C)cc1F [MDV3100 (Enzalutamide)],0.0921,0.0374,-0.126,-0.107,0.019,0.0335,-0.0413,-0.0245,0.0909,0.0471,0.0315,-0.246,-0.0634,-0.143,-0.144,-0.21,0.0217,0.0789,0.128,0.16,0.0172,0.0892,0.116,0.182,0.559,0.587,0.59,0.602,0.519,0.555,0.553,0.556
CC[C@]1(O)C[C@@H]2CN(CCc3c([nH]c4ccccc34)[C@@](C(=O)OC)(c3cc4c(cc3OC)N(C)[C@H]3[C@@](O)(C(=O)OC)[C@H](OC(C)=O)[C@]5(CC)C=CCN6CC[C@]43[C@@H]65)C2)C1 [Vinblastine],0.125,0.0844,0.0429,0.00677,0.942,0.96,0.971,0.978,0.0866,0.101,0.0372,-0.193,0.546,0.442,0.393,0.337,0.0509,0.085,0.136,0.198,0.96,0.973,0.981,0.984,0.383,0.503,0.523,0.53,0.574,0.643,0.659,0.668
CCN(CC)CCCC(C)Nc1nc(C)cc(Nc2ccc3nc(C)cc(N)c3c2)n1 (stereo not given),0.0927,0.0716,-0.114,-0.134,0.0662,0.0733,-0.022,-0.107,-0.0541,-0.0225,-0.0658,-0.279,-0.31,-0.199,-0.249,-0.391,0.0413,0.106,0.161,0.181,0.092,0.11,0.165,0.255,0.572,0.606,0.627,0.625,0.489,0.538,0.548,0.545
Oc1cccc(-c2nc(N3CCOCC3)c3oc4ncccc4c3n2)c1,0.191,0.128,-0.0145,-0.0687,0.836,0.879,0.891,0.894,0.135,0.0735,0.0557,-0.0131,0.762,0.695,0.667,0.585,0.125,0.138,0.171,0.231,0.633,0.625,0.627,0.655,0.54,0.556,0.562,0.572,0.837,0.831,0.827,0.824
NC(=O)c1ccc(I)c([N+](=O)[O-])c1 [Iniparib (BSI-201)],-0.0132,-0.0395,-0.0441,-0.012,-0.105,-0.0771,-0.0716,-0.0297,-0.235,-0.257,-0.288,-0.389,-0.378,-0.352,-0.395,-0.471,-0.0638,-0.00415,0.0467,0.129,-0.0685,-0.00507,0.0384,0.191,0.437,0.491,0.504,0.513,0.436,0.495,0.516,0.523
C[S+]([O-])c1ccc(-c2nc(-c3ccc(F)cc3)c(-c3ccncc3)[nH]2)cc1 (stereo not given),0.109,0.0691,0.0651,0.00981,0.494,0.396,0.258,0.202,-0.0319,0.0179,-0.0545,-0.284,-0.128,-0.0437,-0.0833,-0.227,0.103,0.123,0.206,0.225,0.441,0.358,0.325,0.374,0.668,0.678,0.684,0.677,0.322,0.441,0.432,0.451
CCC(=O)N1CCN(c2ccc(-n3c(=O)ccc4cnc5ccc(-c6cnc7ccccc7c6)cc5c43)cc2C(F)(F)F)CC1 [Torin 1],0.203,0.128,0.0048,-0.022,0.9,0.883,0.866,0.87,0.0288,0.0386,-0.0391,-0.398,0.409,0.37,0.289,0.104,0.168,0.161,0.208,0.242,0.904,0.878,0.875,0.879,0.556,0.599,0.631,0.621,0.595,0.604,0.565,0.531
O=C(Nc1ccc(OC(F)(F)F)cc1)c1sccc1NCc1ccnc2ccccc12,0.0561,-0.00441,-0.0537,-0.177,0.00246,-0.0266,-0.0424,-0.000118,-0.0142,-0.0478,-0.122,-0.26,-0.426,-0.341,-0.386,-0.562,-0.0212,0.051,0.0902,0.117,-0.0347,0.0399,0.0489,0.0855,0.534,0.568,0.593,0.603,0.0922,0.306,0.33,0.355
COc1cc2nc(N3CCCN(C)CC3)nc(NC3CCN(Cc4ccccc4)CC3)c2cc1OC,0.128,0.0539,-0.00458,-0.0956,0.00727,0.0766,0.0688,0.0239,0.0768,0.122,0.055,-0.0793,0.209,0.192,0.165,0.117,0.0951,0.135,0.169,0.207,0.133,0.247,0.267,0.319,–,–,–,–,–,–,–,–
C[C@H](NC(=O)Cc1cc(F)cc(F)c1)C(=O)N[C@@H]1C(=O)N(C)c2ccccc2-c2ccccc21,-0.0485,-0.0319,-0.0413,0.0451,-0.0641,-0.0187,-0.0724,-0.157,-0.258,-0.261,-0.314,-0.599,-0.307,-0.355,-0.331,-0.429,-0.062,-0.041,-0.0625,-0.0177,-0.026,0.0466,0.00781,-0.0375,–,–,–,–,–,–,–,–
CCOc1cc2ncc(C#N)c(Nc3ccc(OCc4ccccn4)c(Cl)c3)c2cc1NC(=O)/C=C/CN(C)C [Neratinib (HKI-272)],-0.0556,-0.0442,-0.0146,0.0157,-0.0267,-0.00012,-0.0352,-0.0269,-0.145,-0.144,-0.165,-0.233,-0.0145,-0.0628,-0.098,-0.14,-0.0172,-0.00319,0.0327,0.194,-0.0673,0.003,0.00224,0.0815,0.358,0.498,0.529,0.541,0.367,0.422,–,–
